Values joined by “and” are separate entries in the source; they are usually repeats but may differ in a detail not shown here. Equal values may be shown once. Records with an inconclusive call do not appear. Where a structure was tested more than once in an assay, its records may differ in their call. Active and inactive are the calls of the source. How the source made its calls, unless noted: active means hit-call score of the fitted dose curve at least 0.9, where 1 is the maximum; inactive means score below 0.9.
How the values were obtained:
[1] = CCTE_Shafer_MEA_acute_network_burst_percentage: CCTE's Neural Acute Assay for Percentage of Network Bursts, Shafer Lab (AID 2284022);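 further: curves fitted for loss so actives lower network burst percentage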
How it was run: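 Rat cortical cultures, DIV 13/15; 20 min equilibration, 40 min baseline, compound 0.03-40 uM, 40 min recording, 37 C. Spikes: 300-5000 Hz band-pass, threshold 8x rms noise. Readout: % change in network-burst spike fraction; loss direction vs DMSO.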

[2] = CCTE_Shafer_MEA_acute_cross_correlation_area: CCTE's Neural Acute Assay for Area of Cross Correlation, Shafer Lab (AID 2284024);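 further: area under pooled inter-electrode spike cross-correlation near zero lag as percent change from own baseline; curves fitted for loss of cross-correlation area so actives lower synchrony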
How it was run: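 Rat cortical cultures, DIV 13/15, MEA; spikes detected at 8x rms noise (300-5000 Hz band-pass). Compound 0.03-40 uM, ≥3 wells each. Readout: % change in pooled inter-electrode cross-correlation area vs own baseline; DMSO negative control.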

[3] = CCTE_Shafer_MEA_acute_cross_correlation_HWHM: CCTE's Neural Acute Assay for Cross Correlation at Half Width at Half Maximum, Shafer Lab (AID 2284026);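 further: percent change per well from pre-dose baseline in spike cross-correlogram half width; hits are a decrease in cross-correlogram half width relative to DMSO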
How it was run: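 Read-out: half width at half maximum of action-potential cross-correlogram, percent change versus pre-treatment baseline, fitted in loss direction against DMSO. Rat cortical cultures, DIV 13 or 15, dosed 0.03-40 uM, 40-min recordings at 37 C.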

[4] = CCTE_Deisenroth_AIME_384WELL_CTox_Active: Cytotoxicity Assessment (CTOX) in CCTE's 384-well Estrogen Receptor Transactivation Assay with AIME metabolic competence (metabolism positive), Deisenroth Lab (AID 2284037; active means hit-call score of the fitted dose curve at least 0.9, where 1 is the maximum;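 further: chemicals first conditioned 2 h by alginate-bound induced rat liver S9 before cells; activity means signal loss indicating cell death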)
How it was run: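 Cytotoxicity in VM7Luc4E2 breast cells, 24 hour, measured as protease-substrate fluorescence loss, after 2-hour metabolic conditioning with induced rat hepatic S9 in alginate microspheres. Concentrations 0.002 - 200 uM, 10 points, bidirectional fitting.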

[5] = biological target: Estrogen receptor (Homo sapiens) (UniProt P03372); experiment: CCTE_Deisenroth_AIME_384WELL_LUC_Inactive: CCTE's 384-well Estrogen Receptor Transactivation Assay without AIME metabolic competence (ERTA luciferase; metabolism negative), Deisenroth Lab (AID 2284038; active means hit-call score of the fitted dose curve at least 0.9, where 1 is the maximum;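 further: VM7Luc4E2 breast cells given medium preincubated 2 h with S9-free microspheres; hits raise estrogen receptor luciferase signal so potencies reflect agonists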)
Sequence of Estrogen receptor (Homo sapiens) (P03372 whole entry, looked up): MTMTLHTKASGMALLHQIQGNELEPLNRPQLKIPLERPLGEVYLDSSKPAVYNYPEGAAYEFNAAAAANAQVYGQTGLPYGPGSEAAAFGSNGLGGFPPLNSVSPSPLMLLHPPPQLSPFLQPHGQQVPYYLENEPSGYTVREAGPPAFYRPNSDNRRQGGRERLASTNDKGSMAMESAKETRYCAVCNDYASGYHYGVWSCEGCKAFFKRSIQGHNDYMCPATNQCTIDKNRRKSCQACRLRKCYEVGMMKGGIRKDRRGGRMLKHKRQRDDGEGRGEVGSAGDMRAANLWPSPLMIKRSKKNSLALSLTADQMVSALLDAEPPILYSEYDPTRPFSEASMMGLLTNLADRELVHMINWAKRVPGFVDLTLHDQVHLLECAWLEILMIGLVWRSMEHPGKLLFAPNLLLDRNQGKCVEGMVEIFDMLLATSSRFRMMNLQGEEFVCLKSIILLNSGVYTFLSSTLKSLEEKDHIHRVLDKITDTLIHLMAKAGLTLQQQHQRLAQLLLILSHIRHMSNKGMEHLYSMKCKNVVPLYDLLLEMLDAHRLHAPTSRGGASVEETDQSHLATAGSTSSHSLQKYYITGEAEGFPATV
How it was run: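 Metabolism-negative mode: AIME lids stamped in alginate-water, no hepatic S9. 2 h chemical incubation → medium onto VM7Luc4E2 ERTA, 24 h. Readout luciferase luminescence; gain-of-signal fit vs 17beta-estradiol. Conc. 0.002 - 200 uM.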

[6] = biological target: Estrogen receptor (Homo sapiens) (UniProt P03372); experiment: CCTE_Deisenroth_AIME_384WELL_LUC_Shift: CCTE's 384-well Estrogen Receptor Transactivation Assay with AIME metabolic competence data shift (ERTA luciferase; difference in metabolism positive and negative), Deisenroth Lab (AID 2284041);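 further: shift is response with S9 minus without S9 so positive means metabolism raised ER signal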
How it was run: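 Test chemicals (0.002–200 uM, 10-point) were pre-incubated 2 h with alginate microspheres containing phenobarbital/beta-naphthoflavone-induced male Sprague Dawley rat liver S9 or water, then medium was transferred to VM7Luc4E2 cells for 24 h luciferase readout; shift = S9-positive minus S9-negative normalized response.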

[7] = CCTE_Shafer_MEA_dev_firing_rate_mean: CCTE's Neural Network Formation Assay for Mean Firing Rate, Shafer Lab (AID 2284031);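 on AC50: curve fitted for loss of firing so AC50 reflects decreased mean firing rate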
How it was run: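 Read-out: spike count/recording length, averaged over active electrodes, then AUC across days 5, 7, 9, 12. Rat cortical cultures on MEA; continuous 12-day exposure, media and treatment renewed DIV 5, 9; DMSO baseline.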

[8] = CCTE_Shafer_MEA_dev_active_electrodes_number: CCTE's Neural Network Formation Assay for Number of Active Electrodes, Shafer Lab (AID 2284040; active means hit-call score of the fitted dose curve at least 0.9, where 1 is the maximum;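 on AC50: potency for loss of active electrodes versus DMSO so lower counts are hits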)
How it was run: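 Developing rat cortical networks on MEAs, exposed DIV 0–12. Value is the AUC of active-electrode counts (≥5 spikes/min) from days 5, 7, 9, 12, relative to DMSO.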

[9] = CCTE_Shafer_MEA_dev_burst_rate: CCTE's Neural Network Formation Assay for Burst Rate, Shafer Lab (AID 2284042);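 on AC50: potency for loss of burst rate below DMSO control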
How it was run: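 Primary rat cortical neurons on PEI-coated 48-well MEA plates (laminin added with cells at plating) (16 electrodes/well), exposed from plating to day 12, dosing renewed at DIV 5 and 9. Burst rate averaged over active electrodes, recorded DIV 5, 7, 9, 12, summarized as AUC; loss versus DMSO.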

[10] = CCTE_Shafer_MEA_dev_bursting_electrodes_number: CCTE's Neural Network Formation Assay for Number of Bursting Electrodes, Shafer Lab (AID 2284043; active means hit-call score of the fitted dose curve at least 0.9, where 1 is the maximum;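 on AC50: potency is for loss of bursting electrodes relative to DMSO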)
How it was run: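 Number of electrodes reaching ≥1 burst every 2 min was recorded at DIV 5, 7, 9 and 12 and collapsed as trapezoidal area under the curve. Cultures were rat cortical neurons on MEA plates, dosed continuously from plating with medium and treatment refreshed on DIV 5 and 9.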

[11] = CCTE_Shafer_MEA_dev_per_burst_interspike_interval: CCTE's Neural Network Formation Assay for Burst Interspike Interval, Shafer Lab (AID 2284044);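 on AC50: potency for a decrease of within-burst interspike interval below DMSO level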
How it was run: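 Readout is the average time between spikes inside single-electrode bursts, taken as a well mean across bursting electrodes. Cortical neurons from rat developed networks on MEA plates under continuous 12-day exposure; recordings on days 5, 7, 9 and 12 were integrated by trapezoidal AUC.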

[12] = CCTE_Shafer_MEA_dev_burst_duration_mean: CCTE's Neural Network Formation Assay for Mean Burst Duration, Shafer Lab (AID 2284045);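 on AC50: curve fitted for loss meaning shorter burst duration than DMSO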
How it was run: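 Mean single-electrode burst duration (first to last spike), averaged over bursting electrodes per well, then integrated as area-under-curve across recordings at days 5, 7, 9 and 12. Rat cortical cultures on MEAs, compound present from plating, refreshed at feeds.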

[13] = CCTE_Shafer_MEA_dev_interburst_interval_mean: CCTE's Neural Network Formation Assay for Mean Interburst Interval, Shafer Lab (AID 2284046);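 further: well-mean interburst interval of bursting electrodes as AUC over four recording days; curve fitted for decrease in interburst interval relative to DMSO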
How it was run: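 Recordings on days 5, 7, 9 and 12 give well-mean interburst interval across actively bursting electrodes, summarized as area under the curve. Cultures: rat cortical neurons, continuous exposure from day 0, compound renewed at feeds; decrease analyzed versus DMSO.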

[14] = CCTE_Shafer_MEA_dev_inter_network_spike_interval_mean: CCTE's Neural Network Formation Assay for Mean Inter-network Spike Interval, Shafer Lab (AID 2284047);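 on AC50: potency for a decrease in mean inter-network spike interval below DMSO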
How it was run: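 Primary rat cortical neurons on 16-electrode MEA wells, exposed from plating day 0 through DIV 12, compound renewed at DIV 5 and 9 media changes. Mean interval between network-spike peaks recorded DIV 5, 7, 9, 12; collapsed as trapezoidal AUC, fitted downward versus DMSO.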

[15] = CCTE_Shafer_MEA_dev_network_spike_peak: CCTE's Neural Network Formation Assay for Mean Number of Electrodes in Network Spike, Shafer Lab (AID 2284049);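 on AC50: fitted for loss of signal meaning fewer electrodes in network spikes than DMSO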
How it was run: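 Rat cortical primary culture, 1.5 x 10^5 cells/well, 48-well MEA (16 electrodes/well). Dosing day 0 through DIV 12, full media/compound exchange DIV 5, 9. AxIS adaptive spike detection; AUC over days 5/7/9/12; loss-of-signal vs DMSO.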

DIO2 (gene 1734) = experiment: CCTE_GLTED_hDIO2: CCTE's human Deiodinase 2 (DIO2) Inhibition Assay, Great Lakes Toxicology and Ecology Division (GLTED) Lab (AID 2284050; active means hit-call score of the fitted dose curve at least 0.9, where 1 is the maximum)
How it was run: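 Readout: absorbance from Sandell-Kolthoff detection of free iodide released by human DIO2 during a 3 h incubation with chemical. Cell-free format, n=3; activity fitted relative to DMSO negative control.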

Measured: AC50

CCOc1nc(F)cc2nc(S(=O)(=O)Nc3c(Cl)cccc3Cl)nn12
inactive: [1] | [2] | [3] | [4] | [5] | [6]

CO/N=C(/C1=NOCCO1)c1ccccc1Oc1ncnc(Oc2ccccc2Cl)c1F
inactive: [1] | [2] | [6] | [14] | DIO2 (gene 1734)
active: [3] 20 µM | [7] 589 nM and 960 nM | [4] 32.8 µM | [8] 1.2 µM and 1.05 µM | [9] 789 nM and 637 nM | [10] 968 nM and 1.02 µM | [11] 2.28 µM and 518 nM | [12] 1.23 µM and 858 nM | [13] 2.3 µM and 1.29 µM | [14] 0.52 µM | [15] 1.27 µM and 723 nM

CC(C)N1C(=O)c2ccccc2NS1(=O)=O
inactive: [1] | [2] | [3] | [5] | [6]

O=C(Nc1ccccc1-c1ccc(Cl)cc1)c1cccnc1Cl
inactive: [1] | [2] | [7] | [5] | [8] | [6] | [9] | [10] | [11] | [12] | [13] | [14] | [15]
active: [3] 23.5 µM | [7] 4.96 µM | [8] 9.92 µM | [9] 4.18 µM and 3.1 nM | [10] 7.09 µM | [11] 5.35 µM | [13] 2.59 µM | [14] 0.01 µM | [15] 9.92 µM

N#Cc1c[nH]cc1-c1cccc2c1OC(F)(F)O2
active: [3] 20 µM
inactive: [1] | [2]

CCOP(=O)(OCC)Oc1nc(Cl)c(Cl)cc1Cl
active: [3] 34.8 µM | [8] 904 nM and 8.09 µM | [10] 852 nM and 6.59 µM | [15] 3.32 µM and 9.79 µM
inactive: [1] | [2] | [7] | [5] | [8] | [6] | [9] | [11] | [12] | [13] | [14] | [15]

CC(C)N1C(=O)N(c2ccccc2)CSC1=NC(C)(C)C
active: [1] 26.5 µM | [3] 20 µM
inactive: [2] | [4] | [5] | [6]

CN/C(=N\[N+](=O)[O-])NCc1cnc(Cl)s1
active: [2] 0.16 µM
inactive: [1] | [3] | [7] | [8] | [9] | [10] | [11] | [12] | [13] | [14] | [15]

CC1(C)CCC(=Cc2ccc(Cl)cc2)C1(O)Cn1cncn1 (centres undefined)
inactive: [1] | [2] | [3]

CCCC(=NOCC)C1=C(O)CC(CC(C)SCC)CC1=O (centres undefined)
inactive: [1] | [2] | [5] | [6]
active: [3] 30.7 µM

Cc1nc(N(C)C)nc(OC(=O)N(C)C)c1C
inactive: [1] | [2] | [3]
active: DIO2 (gene 1734) 44.6 µM

CCOc1cc(C(C)(C)C)ccc1C1COC(c2c(F)cccc2F)=N1 (centres undefined)
active: [1] 20 µM | [3] 20 µM
inactive: [2]

Cn1c(-c2ccccc2)cc(-c2ccccc2)[n+]1C
inactive: [2]
active: [1] 28 µM | [3] 20 µM

From PubChem BioAssay (EPA / NIEHS)
